Data published in the supplement of paper PMC11732987, “Enantioselective OTUD7B fragment discovery through chemoproteomics screening and high-throughput optimisation” (Communications Chemistry, 2025).

Columns and labels:
Assay in all cases: log2 ratio of Biotin-Ahx-Ub-VS probe labelling (fragment/DMSO); higher = less target engagement (more negative = stronger competition), active = hit call of the paper (q ≤ 0.05, log2 ratio ≤ -1)
Settings in all cases: compound concentration: 200 uM; treatment time: 3 h
[1] = molecular target: T1, USP42 (UniProt Q9H9J4)
T1 sequence (whole entry): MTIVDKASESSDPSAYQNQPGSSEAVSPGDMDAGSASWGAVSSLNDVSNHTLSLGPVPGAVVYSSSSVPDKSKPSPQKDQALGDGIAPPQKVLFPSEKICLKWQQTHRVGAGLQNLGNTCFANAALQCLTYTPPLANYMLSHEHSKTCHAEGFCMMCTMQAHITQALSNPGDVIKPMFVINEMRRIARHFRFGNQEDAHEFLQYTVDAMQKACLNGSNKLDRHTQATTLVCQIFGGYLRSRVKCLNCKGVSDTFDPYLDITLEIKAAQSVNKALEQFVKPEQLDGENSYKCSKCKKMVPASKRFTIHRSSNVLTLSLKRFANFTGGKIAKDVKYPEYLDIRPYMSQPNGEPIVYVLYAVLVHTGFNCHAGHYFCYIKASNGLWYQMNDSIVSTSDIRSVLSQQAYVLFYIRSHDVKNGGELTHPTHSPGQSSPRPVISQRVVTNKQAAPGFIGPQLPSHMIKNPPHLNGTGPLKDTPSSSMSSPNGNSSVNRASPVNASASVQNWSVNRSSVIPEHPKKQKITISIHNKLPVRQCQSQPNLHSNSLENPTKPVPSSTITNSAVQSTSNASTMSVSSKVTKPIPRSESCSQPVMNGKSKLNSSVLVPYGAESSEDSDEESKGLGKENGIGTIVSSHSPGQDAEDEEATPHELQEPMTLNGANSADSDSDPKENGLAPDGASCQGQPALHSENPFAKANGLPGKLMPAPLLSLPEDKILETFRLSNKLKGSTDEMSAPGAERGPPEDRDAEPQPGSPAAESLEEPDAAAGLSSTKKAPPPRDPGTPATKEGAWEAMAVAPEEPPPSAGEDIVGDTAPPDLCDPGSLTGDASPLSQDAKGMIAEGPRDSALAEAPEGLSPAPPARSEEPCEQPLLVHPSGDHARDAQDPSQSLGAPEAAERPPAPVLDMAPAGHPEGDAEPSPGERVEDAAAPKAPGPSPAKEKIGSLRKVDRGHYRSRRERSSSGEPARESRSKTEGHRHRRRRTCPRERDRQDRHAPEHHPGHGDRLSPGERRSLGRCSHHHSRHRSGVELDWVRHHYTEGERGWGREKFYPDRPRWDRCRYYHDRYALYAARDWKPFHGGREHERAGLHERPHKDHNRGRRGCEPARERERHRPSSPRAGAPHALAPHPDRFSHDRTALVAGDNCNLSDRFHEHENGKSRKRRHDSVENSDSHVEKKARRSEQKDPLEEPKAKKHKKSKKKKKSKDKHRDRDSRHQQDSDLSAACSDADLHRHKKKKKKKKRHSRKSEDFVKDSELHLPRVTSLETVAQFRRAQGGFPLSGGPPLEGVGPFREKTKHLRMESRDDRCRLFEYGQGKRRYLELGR
Outline: (§1)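 HEK293T lysate (495 µg per sample, in Tris/CHAPS/IGEPAL buffer with protease inhibitors) was treated in triplicate with fragment at 200 µM or with DMSO for 3 h. It was then treated with Biotin-Ahx-Ub-VS (0.5 µM final) for 1 h. Labelled DUBs were NeutrAvidin-enriched, digested with LysC and trypsin, and run by diaPASEF LC-MS/MS. Spectronaut label-free quantities were global-median-normalised. Values are average log2 ratios fragment/DMSO by unpaired t-test, using proteins with ≥2 unique peptides.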

[2] = molecular target: USP46 (UniProt P62068)
Outline: as §1

[3] = molecular target: T2, USP47 (UniProt Q96K76)
T2 sequence (whole entry): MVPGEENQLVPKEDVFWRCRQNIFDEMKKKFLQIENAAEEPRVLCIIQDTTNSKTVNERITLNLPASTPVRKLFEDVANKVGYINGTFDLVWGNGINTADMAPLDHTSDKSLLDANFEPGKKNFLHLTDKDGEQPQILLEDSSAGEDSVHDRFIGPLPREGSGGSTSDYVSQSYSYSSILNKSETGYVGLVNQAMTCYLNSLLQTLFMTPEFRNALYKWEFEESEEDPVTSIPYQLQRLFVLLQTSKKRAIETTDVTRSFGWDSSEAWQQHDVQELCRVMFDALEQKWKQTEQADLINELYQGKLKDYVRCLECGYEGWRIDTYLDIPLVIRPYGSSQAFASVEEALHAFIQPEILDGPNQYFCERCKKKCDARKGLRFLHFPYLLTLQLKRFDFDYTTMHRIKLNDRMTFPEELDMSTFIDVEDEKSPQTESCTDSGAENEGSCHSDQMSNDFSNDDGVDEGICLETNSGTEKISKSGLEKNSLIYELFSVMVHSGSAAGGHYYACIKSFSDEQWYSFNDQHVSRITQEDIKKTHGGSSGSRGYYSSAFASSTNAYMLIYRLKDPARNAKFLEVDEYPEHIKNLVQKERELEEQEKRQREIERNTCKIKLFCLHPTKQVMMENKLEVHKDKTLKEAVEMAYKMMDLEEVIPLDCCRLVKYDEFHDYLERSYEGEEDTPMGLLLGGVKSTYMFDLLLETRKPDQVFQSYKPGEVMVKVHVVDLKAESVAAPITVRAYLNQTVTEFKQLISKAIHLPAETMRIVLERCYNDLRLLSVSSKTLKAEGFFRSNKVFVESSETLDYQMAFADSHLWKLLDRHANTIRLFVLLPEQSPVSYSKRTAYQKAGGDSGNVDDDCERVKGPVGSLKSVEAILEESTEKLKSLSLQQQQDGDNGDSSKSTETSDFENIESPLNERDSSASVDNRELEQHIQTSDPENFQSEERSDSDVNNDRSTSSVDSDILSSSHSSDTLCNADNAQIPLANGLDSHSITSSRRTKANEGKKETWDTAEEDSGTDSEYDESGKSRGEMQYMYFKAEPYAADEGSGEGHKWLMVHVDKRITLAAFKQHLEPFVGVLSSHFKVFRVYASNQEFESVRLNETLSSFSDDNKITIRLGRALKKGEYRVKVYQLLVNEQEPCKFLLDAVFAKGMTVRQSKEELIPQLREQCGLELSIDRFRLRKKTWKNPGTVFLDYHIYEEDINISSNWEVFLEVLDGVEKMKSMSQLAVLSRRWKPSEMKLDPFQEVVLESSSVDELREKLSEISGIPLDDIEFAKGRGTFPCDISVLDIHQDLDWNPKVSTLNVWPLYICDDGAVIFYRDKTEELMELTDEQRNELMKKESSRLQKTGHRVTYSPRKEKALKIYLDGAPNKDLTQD
Outline: as §1

[4] = molecular target: T3, USP48 (UniProt Q86UV5)
T3 sequence (whole entry): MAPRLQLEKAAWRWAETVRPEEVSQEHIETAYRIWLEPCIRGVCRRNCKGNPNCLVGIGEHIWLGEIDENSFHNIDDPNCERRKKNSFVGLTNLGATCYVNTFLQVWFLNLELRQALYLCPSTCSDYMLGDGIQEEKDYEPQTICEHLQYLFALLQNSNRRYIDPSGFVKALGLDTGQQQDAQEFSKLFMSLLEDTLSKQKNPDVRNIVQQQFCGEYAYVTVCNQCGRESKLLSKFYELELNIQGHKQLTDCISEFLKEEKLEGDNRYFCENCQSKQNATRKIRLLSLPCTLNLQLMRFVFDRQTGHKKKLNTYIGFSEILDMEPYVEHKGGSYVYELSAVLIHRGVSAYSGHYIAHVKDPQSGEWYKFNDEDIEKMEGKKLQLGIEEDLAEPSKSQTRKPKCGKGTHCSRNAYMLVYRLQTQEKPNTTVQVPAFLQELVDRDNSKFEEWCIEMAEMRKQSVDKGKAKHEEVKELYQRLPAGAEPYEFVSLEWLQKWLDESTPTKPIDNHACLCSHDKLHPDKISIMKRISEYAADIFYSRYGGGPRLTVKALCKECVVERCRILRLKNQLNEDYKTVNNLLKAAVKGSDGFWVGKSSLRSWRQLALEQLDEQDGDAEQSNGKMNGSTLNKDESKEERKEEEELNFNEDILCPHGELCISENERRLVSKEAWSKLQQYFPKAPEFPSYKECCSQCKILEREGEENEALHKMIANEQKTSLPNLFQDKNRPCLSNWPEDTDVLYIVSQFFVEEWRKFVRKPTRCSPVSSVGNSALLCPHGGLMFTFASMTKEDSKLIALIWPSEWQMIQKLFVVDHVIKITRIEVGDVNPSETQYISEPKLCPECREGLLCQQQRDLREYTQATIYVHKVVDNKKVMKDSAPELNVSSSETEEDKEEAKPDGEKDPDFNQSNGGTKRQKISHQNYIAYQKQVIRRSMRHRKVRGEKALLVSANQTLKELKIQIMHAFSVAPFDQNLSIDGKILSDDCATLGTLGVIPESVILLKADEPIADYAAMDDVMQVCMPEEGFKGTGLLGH
Outline: as §1

[5] = molecular target: T4, USP5 (UniProt P45974)
T4 sequence (whole entry): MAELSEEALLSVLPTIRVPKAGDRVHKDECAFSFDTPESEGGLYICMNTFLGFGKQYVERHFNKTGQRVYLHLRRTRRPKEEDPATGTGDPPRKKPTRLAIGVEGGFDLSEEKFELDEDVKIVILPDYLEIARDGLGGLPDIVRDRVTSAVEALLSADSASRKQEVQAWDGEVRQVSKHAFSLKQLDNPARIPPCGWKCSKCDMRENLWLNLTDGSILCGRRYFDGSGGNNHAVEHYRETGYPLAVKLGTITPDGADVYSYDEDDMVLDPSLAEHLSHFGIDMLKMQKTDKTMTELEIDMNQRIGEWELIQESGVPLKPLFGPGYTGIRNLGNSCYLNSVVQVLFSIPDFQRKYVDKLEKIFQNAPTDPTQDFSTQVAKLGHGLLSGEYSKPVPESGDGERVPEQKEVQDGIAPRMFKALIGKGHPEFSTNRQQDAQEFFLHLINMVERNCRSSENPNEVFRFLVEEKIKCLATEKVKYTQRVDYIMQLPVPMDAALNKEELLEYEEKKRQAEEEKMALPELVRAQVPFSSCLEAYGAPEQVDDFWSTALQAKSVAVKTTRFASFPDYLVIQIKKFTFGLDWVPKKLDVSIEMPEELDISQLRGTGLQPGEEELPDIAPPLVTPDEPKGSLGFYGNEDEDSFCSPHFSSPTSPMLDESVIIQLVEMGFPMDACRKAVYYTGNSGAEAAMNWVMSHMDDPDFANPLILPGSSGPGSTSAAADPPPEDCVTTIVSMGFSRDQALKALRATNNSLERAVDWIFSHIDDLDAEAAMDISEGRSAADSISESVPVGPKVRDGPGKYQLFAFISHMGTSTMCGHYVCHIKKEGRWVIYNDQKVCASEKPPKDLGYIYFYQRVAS
Outline: as §1

[6] = molecular target: USP54 (UniProt Q70EL1)
Outline: as §1

[7] = molecular target: USP7 (UniProt Q93009)
Outline: as §1

[8] = molecular target: T5, USP8 (UniProt P40818)
T5 sequence (whole entry): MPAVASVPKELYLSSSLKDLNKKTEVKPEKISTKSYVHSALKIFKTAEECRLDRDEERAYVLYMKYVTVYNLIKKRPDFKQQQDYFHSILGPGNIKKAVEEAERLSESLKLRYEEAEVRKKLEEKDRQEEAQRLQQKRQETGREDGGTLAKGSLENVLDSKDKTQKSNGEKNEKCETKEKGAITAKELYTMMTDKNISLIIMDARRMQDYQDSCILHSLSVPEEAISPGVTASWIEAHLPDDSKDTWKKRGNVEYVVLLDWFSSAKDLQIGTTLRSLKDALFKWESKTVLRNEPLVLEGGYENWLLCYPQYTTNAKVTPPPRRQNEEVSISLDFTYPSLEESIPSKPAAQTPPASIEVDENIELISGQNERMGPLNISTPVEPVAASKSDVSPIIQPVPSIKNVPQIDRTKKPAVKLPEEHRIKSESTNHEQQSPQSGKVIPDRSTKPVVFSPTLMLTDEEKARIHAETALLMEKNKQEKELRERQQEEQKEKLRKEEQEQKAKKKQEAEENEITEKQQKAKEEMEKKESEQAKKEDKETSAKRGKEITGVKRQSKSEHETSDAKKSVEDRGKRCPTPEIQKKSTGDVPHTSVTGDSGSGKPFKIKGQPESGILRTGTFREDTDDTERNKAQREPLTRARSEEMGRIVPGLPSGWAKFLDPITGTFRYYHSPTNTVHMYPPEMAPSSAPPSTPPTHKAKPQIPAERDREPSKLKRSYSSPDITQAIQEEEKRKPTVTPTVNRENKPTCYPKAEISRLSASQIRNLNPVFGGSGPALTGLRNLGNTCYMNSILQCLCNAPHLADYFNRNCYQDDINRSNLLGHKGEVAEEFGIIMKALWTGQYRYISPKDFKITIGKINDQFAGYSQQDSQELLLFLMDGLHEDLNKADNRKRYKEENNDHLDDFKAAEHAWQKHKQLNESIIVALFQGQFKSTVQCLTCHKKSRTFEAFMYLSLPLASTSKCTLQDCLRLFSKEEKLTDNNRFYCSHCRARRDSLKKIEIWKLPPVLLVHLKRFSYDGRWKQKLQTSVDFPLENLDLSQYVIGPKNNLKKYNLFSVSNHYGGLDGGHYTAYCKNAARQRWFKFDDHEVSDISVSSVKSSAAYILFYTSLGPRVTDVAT
Outline: as §1

Measured: log2 ratio of Biotin-Ahx-Ub-VS probe labelling

Chain of USP7 (Q93009 whole entry, looked up): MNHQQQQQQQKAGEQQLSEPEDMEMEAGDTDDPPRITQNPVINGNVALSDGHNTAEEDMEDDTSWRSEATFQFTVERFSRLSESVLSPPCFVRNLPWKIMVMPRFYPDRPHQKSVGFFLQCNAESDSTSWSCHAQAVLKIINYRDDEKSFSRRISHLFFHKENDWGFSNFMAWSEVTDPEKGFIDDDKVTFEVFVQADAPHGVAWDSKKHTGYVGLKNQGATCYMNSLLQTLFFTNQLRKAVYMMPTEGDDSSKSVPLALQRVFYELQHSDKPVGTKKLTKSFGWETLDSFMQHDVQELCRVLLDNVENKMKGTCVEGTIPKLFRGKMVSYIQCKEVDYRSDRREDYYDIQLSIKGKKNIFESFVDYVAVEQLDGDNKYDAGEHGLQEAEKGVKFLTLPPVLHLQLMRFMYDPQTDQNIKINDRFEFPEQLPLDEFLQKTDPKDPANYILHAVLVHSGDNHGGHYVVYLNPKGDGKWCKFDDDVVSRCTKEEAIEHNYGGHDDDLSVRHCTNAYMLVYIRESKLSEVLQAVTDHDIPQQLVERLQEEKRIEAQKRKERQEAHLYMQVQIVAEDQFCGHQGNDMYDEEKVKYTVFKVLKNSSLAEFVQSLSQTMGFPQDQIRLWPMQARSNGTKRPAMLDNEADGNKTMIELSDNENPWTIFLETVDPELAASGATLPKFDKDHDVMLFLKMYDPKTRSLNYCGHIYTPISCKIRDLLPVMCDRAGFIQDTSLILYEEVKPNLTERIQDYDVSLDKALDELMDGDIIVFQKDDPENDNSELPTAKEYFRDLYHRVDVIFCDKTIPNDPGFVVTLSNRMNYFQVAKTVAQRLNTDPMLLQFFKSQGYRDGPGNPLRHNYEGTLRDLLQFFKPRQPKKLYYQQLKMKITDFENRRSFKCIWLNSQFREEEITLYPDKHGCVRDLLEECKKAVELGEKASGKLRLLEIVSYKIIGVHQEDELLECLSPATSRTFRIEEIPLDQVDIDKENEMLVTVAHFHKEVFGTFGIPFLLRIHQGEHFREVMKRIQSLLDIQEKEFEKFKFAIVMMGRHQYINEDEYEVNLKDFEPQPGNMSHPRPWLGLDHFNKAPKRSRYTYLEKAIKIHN
Chain of USP46 (P62068 whole entry): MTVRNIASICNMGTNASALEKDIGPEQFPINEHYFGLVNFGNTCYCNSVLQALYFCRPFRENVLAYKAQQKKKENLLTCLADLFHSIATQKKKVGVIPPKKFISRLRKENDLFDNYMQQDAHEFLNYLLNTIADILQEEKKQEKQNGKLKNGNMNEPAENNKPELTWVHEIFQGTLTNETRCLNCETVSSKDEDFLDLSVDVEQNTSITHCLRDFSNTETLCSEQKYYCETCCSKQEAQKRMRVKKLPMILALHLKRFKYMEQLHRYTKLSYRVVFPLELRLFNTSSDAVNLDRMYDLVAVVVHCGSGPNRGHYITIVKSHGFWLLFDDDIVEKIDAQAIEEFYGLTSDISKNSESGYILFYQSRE
Chain of USP54 (Q70EL1 whole entry): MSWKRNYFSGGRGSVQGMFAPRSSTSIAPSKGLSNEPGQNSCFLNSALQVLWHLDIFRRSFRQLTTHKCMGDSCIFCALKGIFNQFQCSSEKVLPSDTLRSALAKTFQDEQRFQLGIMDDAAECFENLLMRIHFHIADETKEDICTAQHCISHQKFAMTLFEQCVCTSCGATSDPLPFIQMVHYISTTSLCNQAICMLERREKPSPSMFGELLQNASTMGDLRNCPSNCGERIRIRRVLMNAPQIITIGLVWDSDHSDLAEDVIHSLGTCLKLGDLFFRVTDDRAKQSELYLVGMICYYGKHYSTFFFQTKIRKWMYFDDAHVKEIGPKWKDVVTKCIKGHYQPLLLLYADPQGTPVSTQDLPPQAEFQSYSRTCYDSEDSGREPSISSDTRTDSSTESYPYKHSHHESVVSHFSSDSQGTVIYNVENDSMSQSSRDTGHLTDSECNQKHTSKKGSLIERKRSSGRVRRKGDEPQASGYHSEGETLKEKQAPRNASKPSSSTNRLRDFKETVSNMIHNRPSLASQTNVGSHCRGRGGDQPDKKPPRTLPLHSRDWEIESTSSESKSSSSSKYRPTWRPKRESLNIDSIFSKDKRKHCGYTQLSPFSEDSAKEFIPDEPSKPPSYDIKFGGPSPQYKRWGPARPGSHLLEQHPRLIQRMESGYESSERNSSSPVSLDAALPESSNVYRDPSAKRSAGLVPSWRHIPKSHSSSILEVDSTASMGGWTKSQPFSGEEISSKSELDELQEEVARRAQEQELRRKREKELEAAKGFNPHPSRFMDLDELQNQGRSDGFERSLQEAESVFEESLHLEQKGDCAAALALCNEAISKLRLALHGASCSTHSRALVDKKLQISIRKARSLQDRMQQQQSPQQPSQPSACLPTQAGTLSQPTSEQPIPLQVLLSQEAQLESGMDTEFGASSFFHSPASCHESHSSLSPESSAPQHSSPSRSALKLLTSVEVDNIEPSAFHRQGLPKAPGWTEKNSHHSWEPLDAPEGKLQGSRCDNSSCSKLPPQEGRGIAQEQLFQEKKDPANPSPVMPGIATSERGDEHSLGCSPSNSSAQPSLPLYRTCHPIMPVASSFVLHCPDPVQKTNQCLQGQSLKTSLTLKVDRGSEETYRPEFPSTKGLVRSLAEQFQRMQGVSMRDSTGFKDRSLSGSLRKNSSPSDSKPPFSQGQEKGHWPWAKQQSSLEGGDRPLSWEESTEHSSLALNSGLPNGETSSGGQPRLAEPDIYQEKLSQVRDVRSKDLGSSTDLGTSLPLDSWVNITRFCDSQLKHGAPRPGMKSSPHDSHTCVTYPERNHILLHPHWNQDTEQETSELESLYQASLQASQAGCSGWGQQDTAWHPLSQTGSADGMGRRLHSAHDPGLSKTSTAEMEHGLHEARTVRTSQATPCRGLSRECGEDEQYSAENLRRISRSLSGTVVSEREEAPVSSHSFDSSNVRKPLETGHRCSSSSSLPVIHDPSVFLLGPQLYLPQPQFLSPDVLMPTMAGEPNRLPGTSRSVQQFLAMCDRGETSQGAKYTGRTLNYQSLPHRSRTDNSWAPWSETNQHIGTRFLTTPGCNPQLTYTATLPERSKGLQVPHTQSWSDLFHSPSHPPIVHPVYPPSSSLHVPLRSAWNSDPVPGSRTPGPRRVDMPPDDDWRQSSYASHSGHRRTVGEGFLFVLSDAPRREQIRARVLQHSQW

NC(=O)C(Cc1ccccc1)NC(=O)CCl (stereo not drawn)
inactive: [1] -0.119 | [2] 0.0497 | [3] -0.239 | [4] -0.238 | [5] 0.0132 | [6] 0.357 | [7] -0.174 | [8] -0.047
